Shown are actives, neighbours in structure and some others; about 1.6% of the full set was active somewhere.
KCNQ2 block = KCNQ2 (rat) channel inhibition | O88943 | CHO-K1 KCNQ2, FluxOR thallium flux, 20 min; stronger effect = lower value | B-score at 10 µM | 310,000 compounds, 1.1% hits | AID 2156;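 active = fluorescence ratio B-score at most minus 3 library SDs, with starting brightness B-score within 2 library SDs, cut at about -5.5 in these data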
KCNQ2 pot = KCNQ2 (rat) channel potentiation | O88943 | CHO-K1 KCNQ2, FluxOR thallium flux fluorescence; stronger effect = higher value | B-score at 10 µM | 310,000 compounds, 0.54% hits | AID 2239;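 active = fluorescence ratio B-score at least 3 SD of library B-scores, with initial fluorescence B-score within 3 of them, cut at about 5.3 in these data; same plate scores as AID 2156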;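 note: B-score of peak minus minimum over baseline fluorescence ratio after K+ and Tl+ stimulus; positive B-score means potentiation of KCNQ2 with more thallium influx and brighter signal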
Kir21 confirm = confirmation of mouse Kir2.1 potassium channel inhibitors; shares compounds with KCNQ2 pot; Kir2.1-expressing cells, FluxOR thallium flux fluorescence; stronger effect = lower value; Tl flux remaining, % of negative control (stronger effect = lower value), % at 10 µM; 2,300 compounds, 41% hits;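 active = Primary-screen hit whose thallium flux fell at least 3 control SD below untreated wells in both duplicates, with normal baseline fluorescence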
HEK293 Tl flux = parental HEK293 activity in Kir2.1 inhibitor counter-screen; AID 2105; parental HEK293 cells, FluxOR thallium flux fluorescence; 0% = unstimulated blank wells; FluxOR signal as % of negative control (100 = no effect), % at 10 µM; 2,300 compounds, 19% hits; shares compounds with KCNQ2 pot;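 active = dye signal at least 3 control SD above or below untreated wells in both duplicates, raw fluorescence within 3, either direction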;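 note: percent is based on the flux ratio of peak minus minimum fluorescence over baseline F0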
CHO-K1 ctr = counter-screen for KCNQ2 potentiators: effect in parental CHO-K1 cells | shares compounds with KCNQ2 pot | FluxOR thallium flux fluorescence; zero = vehicle mean+3SD, 100% = vehicle-minus-blank window | activity increase over 3SD of controls, % at 10 µM | 1,200 compounds, 43% hits;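 active = signal rise of at least 3 SD above the untreated control mean, in both duplicate wells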;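 note: counter screen of KCNQ2 potentiator hits so any rise reflects channel-independent effects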
KCNQ1 sel pot = selectivity of KCNQ2 potentiators: effect on human KCNQ1 | shares compounds with KCNQ2 pot | CHO KCNQ1 stable, FluxOR thallium flux fluorescence; beyond 3SD, as % of vehicle-control signal | activation over 3SD threshold, % at 10 µM | 1,200 compounds, 28% hits;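 active = fluorescence ratio rise of at least 3 SD of vehicle wells above their mean, in both replicate wells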
Target sequence (P51787 whole entry, looked up): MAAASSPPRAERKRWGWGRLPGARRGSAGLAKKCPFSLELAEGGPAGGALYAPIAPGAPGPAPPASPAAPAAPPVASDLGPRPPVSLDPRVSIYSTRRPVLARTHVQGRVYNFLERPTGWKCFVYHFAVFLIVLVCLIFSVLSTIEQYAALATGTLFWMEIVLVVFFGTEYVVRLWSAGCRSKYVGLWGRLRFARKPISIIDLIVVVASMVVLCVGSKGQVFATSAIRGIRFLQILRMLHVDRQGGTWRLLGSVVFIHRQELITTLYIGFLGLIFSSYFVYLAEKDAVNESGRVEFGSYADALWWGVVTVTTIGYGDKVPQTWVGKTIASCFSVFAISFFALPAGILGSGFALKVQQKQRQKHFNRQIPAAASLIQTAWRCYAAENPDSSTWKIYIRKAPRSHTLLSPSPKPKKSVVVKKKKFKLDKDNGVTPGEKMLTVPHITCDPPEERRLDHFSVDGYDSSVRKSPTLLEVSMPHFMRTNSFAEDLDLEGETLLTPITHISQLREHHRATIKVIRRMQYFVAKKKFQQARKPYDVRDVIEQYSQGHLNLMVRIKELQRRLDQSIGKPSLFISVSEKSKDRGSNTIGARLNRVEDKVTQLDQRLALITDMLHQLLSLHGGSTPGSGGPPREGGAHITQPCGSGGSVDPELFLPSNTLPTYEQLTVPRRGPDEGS
KCNQ2 pot conf = rat KCNQ2 channel potentiator confirmation; potentiation, less the hit threshold, % at 10 µM; shares compounds with KCNQ2 pot; 1,200 compounds, 68% hits; CHO-KCNQ2 cells, FluxOR thallium flux fluorescence; AID 2287;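 active = fluorescence ratio rising 3 SD or more over the vehicle control mean in both replicates, plus primary screen hit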;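 note: peak minus minimum thallium fluorescence divided by baseline after K/Tl stimulus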
Kir2-1 sel = tests whether KCNQ2 potentiators also affect mouse Kir2.1; HEK293 Kir2.1, FluxOR thallium flux fluorescence; shares compounds with KCNQ2 pot; 1,200 compounds, 2% hits; activity over 3SD threshold, % at 10 µM;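 active = fluorescence ratio rise of at least 3 SD above the vehicle-control mean, seen in both replicates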
KCNQ2 W236L MoA = potentiates the retigabine-insensitive rat KCNQ2 W236L mutant channel. shares compounds with KCNQ2 pot. CHO KCNQ2-W236L, automated patch clamp current. current increase over 3SD of negative controls (%), stronger effect = higher value, % at 25 µM. 940 compounds, 10% hits. AID 2558;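 active = current increase at least 3 SD of the untreated controls above them in both duplicate recordings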
A number is an active result; . = inactive; / = not tested or not shown.

SMILES	KCNQ2 block	KCNQ2 pot	Kir21 confirm	HEK293 Tl flux	others
Cc1sc2nc[nH]c(=O)c2c1-c1ccc(F)cc1	.	.	/	/
C/C=C\C(=O)Nc1cccc(C2=NOC3(C2)C[C@H](C(N)=O)N(C(=O)[C@H]2CCC(=O)N2)C3)c1 (some centres undefined)	.	.	/	/
Nc1nnc(SCC(=O)c2ccccc2)s1	.	.	/	/
CN1c2ccccc2C(C)(C)C12CC(CCl)=NO2 (centres undefined)	.	.	/	/
NS(=O)(=O)c1ccc(CCN=Cc2ccccc2O)cc1	.	/	/	/
O=C1c2ccccc2C(=O)N1CCCCSc1nc2ccccc2c(=O)n1CCCN1CCOCC1	.	/	/	/
O=C(Nc1ccccc1)C1CC2CCC1C2 (centres undefined)	.	.	/	/
Cc1ccc(CNC(=O)C2CCCN(c3nn4c(=O)cc(C)nc4s3)C2)cc1 (centres undefined)	.	/	/	/
C=C1CCN([C@@H](Cc2ccccc2)C(=O)NCc2ccccc2)S(=O)(=O)c2ccccc21	.	/	/	/
CC(Oc1ccc(Cl)cc1Cl)C(=O)N(C)c1ccccc1 (centres undefined)	.	/	50%	.
COc1ccc(-n2c(SCC(=O)N3CCOCC3)nc3ccccc3c2=O)cc1	.	/	/	/
Cc1cccc(CS(=O)(=O)c2ncc(Cl)c(C(=O)Nc3c(C)cccc3C)n2)c1	.	/	.	.
COc1ccc(CCNCC(O)COc2cccc(C(C)=O)c2)cc1OC (centres undefined)	.	.	/	/
O=c1c2ccc(Cl)cc2nc(-c2cccc(C(F)(F)F)c2)n1O	.	18	.	498%	CHO-K1 ctr=.;KCNQ1 sel pot=.;KCNQ2 pot conf=66;Kir2-1 sel=4.2;KCNQ2 W236L MoA=.
COc1ccc(C(C)=O)cc1CSc1nnnn1-c1ccc(O)cc1	.	/	/	/
Cc1cc(C)cc(NC(=O)C2CC3CCC2C3)c1 (centres undefined)	.	.	/	/
COc1ccc(/C(C)=N/Nc2ccc(C(=O)O)cc2)c(OC)c1	.	/	/	/
Cc1ccc(C(=O)NCC(=O)OCC(=O)Nc2ccc3[nH]c(=O)[nH]c3c2)cc1	.	.	/	/
O=C(CSc1nc2[nH]ncc2c(=O)[nH]1)Nc1cccc(Cl)c1	.	/	/	/
Cn1c(CC(=O)Nc2ccc(Cl)c(Cl)c2)nnc1SCC(=O)NCc1ccccc1	.	/	/	/
Cc1nn(C)c(C(=O)NNC(=S)NCc2ccccc2)c1Cl	.	/	/	/
C/C(=N\O)C(=O)C(CN1CCCCC1)CN1CCCCC1	.	6	.	.	CHO-K1 ctr=.;KCNQ1 sel pot=35;KCNQ2 pot conf=.;Kir2-1 sel=.
CCCN(Cc1ccccc1)C(=S)NC(=O)c1ccccc1[N+](=O)[O-]	.	13	.	450%	CHO-K1 ctr=5.8;KCNQ1 sel pot=.;KCNQ2 pot conf=60;Kir2-1 sel=.;KCNQ2 W236L MoA=.
Cc1cc(N/N=C/c2ccc3c(c2)OCO3)nc2ccccc12	.	/	/	/
Cc1ccc(C(=O)N2CC(=O)NC(=O)C2)cc1	.	.	/	/
SMILES	KCNQ2 block	KCNQ2 pot	Kir21 confirm	HEK293 Tl flux	others
CCN1CCN(c2cc(C(C)C)nc3c(-c4ccccc4)c(C)nn23)CC1	.	/	60.0%	.
CCOC(=O)CCc1c(C)nc2c(c(C)nn2-c2ccc(C)cc2)c1C	.	.	/	/
OCC1(Cc2ccc(F)cc2F)CCCN(Cc2ccc(Cl)cc2)C1 (centres undefined)	.	/	56.0%	.
CCCc1cc(=O)oc2cc(OC3CCCCC3=O)ccc12 (centres undefined)	.	/	/	/
CNC(=O)CSCc1cnn(-c2ccccc2)c1-n1cccc1	.	.	/	/
CC(=O)c1ccc(S(=O)(=O)Nc2cccc(-n3cnnn3)c2)cc1	.	.	/	/
CCOc1ccc(Nc2nc(N)nc(CCl)n2)cc1	.	.	/	/
Cc1ccnc(Nc2nc(-c3sc(C)nc3C)cs2)c1	.	.	/	/
CC1CCCC(C)N1C(=O)CNCc1ccc2c(c1)OCO2 (centres undefined)	.	/	/	/
Cc1c(C(=O)O)sc2nc(CSc3ncc(C(F)(F)F)cc3Cl)[nH]c(=O)c12	.	/	/	/
O=C(Nc1nnc(SCc2cccnc2)s1)C1CC(=O)N(c2ccc(F)cc2)C1 (centres undefined)	.	/	/	/
CC1=NN(C(N)=S)C(=O)C1N=Nc1ccc(Cl)cc1Cl (centres undefined)	.	13	.	.	CHO-K1 ctr=.;KCNQ1 sel pot=.;KCNQ2 pot conf=.;Kir2-1 sel=.;KCNQ2 W236L MoA=.
Cc1cc2ccccc2nc1SCC(=O)NC1CCCCC1	.	11	.	.	CHO-K1 ctr=.;KCNQ1 sel pot=.;KCNQ2 pot conf=11;Kir2-1 sel=.;KCNQ2 W236L MoA=.
CC(C)(C)OC(=O)N1CCC(CC2CC(c3ccc(Cl)cc3)=NO2)(C(=O)NCC2CCCCC2)CC1 (centres undefined)	.	/	/	/
CCOC(=O)[C@@H]1[C@H]2COc3ccccc3[C@H]2N2C(=O)N(c3cccc(F)c3)C(=O)[C@]12C	.	.	/	/
CCOc1cc(CNCCN2CCOCC2)ccc1OCc1ccccc1Cl	.	/	/	/
Cn1c(-c2ccc(F)cc2)cnc1NCc1ccc(C#N)cc1	.	/	/	/
Cc1ccc(/C=N/n2c(C3CCCCC3)n[nH]c2=S)cc1	.	.	/	/
CCOc1ccc(CN2CCN(C(=O)c3cccc4ccccc34)CC2)cc1	.	/	/	/
CCCCN(Cc1ccco1)S(=O)(=O)c1csc(C(N)=O)c1	.	/	48.0%	.
Cc1cc(OCC(=O)NCC(c2cccs2)N2CCOCC2)ccc1C(C)C (centres undefined)	.	/	/	/
Cc1cc(Cl)c(S(=O)(=O)NC2CCCC2)cc1OCC(=O)NC1CCCCC1	.	.	/	/
O=C(Cn1ncc2c3ccccc3n(Cc3ccccc3F)c2c1=O)NCC1CCCO1 (centres undefined)	.	5.97	.	.	CHO-K1 ctr=21.9;KCNQ1 sel pot=.;KCNQ2 pot conf=.;Kir2-1 sel=.;KCNQ2 W236L MoA=.
Cc1ccc2cc(C(c3nnnn3C3CCCC3)N3CCN(c4ccccc4)CC3)c(=O)[nH]c2c1 (centres undefined)	.	/	/	/
CCOc1cccc(NC(=O)C2CC(=O)N(C)C(=Nc3cccc(F)c3)S2)c1 (centres undefined)	.	6.5	.	.	CHO-K1 ctr=.;KCNQ1 sel pot=.;KCNQ2 pot conf=.;Kir2-1 sel=.
O=C(O)c1ccc(NC2=C(Cl)C(=O)c3ccccc3C2=O)cc1	-10	.	.	.
C=CCNC(=O)N1C2=NC(C(=O)OC)=C(C(=O)OC)[C@@H]3N(Cc4ccccc4)c4ccccc4[C@]23C[C@H]1C(=O)OC	.	.	/	/
CCCc1ncc(C(O)c2ccccc2OC)n1C (centres undefined)	.	/	/	/
COc1ccc(OC)c(NC(=O)C(=O)NNC(=O)C23CC4CC(CC(C4)C2)C3)c1	.	8.7	.	272%	CHO-K1 ctr=.;KCNQ1 sel pot=.;KCNQ2 pot conf=7.5;Kir2-1 sel=.;KCNQ2 W236L MoA=.
COc1ccc(Cl)cc1NC(=O)CN(C)C1CCCCC1	.	/	/	/

Screens from PubChem.
